TDP1 cell noCPT = qHTS for Inhibitors of human tyrosyl-DNA phosphodiesterase 1 (TDP1): qHTS in cells in absence of CPT; AID 686978, 2013; Potency, µM (titrated, usually from 46.2 µM), without a hit: at the top dose activity change, negative = growth inhibition, most hits filed as inhibitors; DT40 Tdp1-/- hTDP1 cells, no CPT, ATP luminescence, 48 h; actives 15% (n = 420,000); also: potency is read from the fitted curve at half-maximal effect; nearly all actives have a fitted effect of over 55% in size
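Chicken DT40 Tdp1-/- cells stably complemented with human TDP1 were seeded at 400 cells/well with DMSO in place of 20 nM camptothecin. After compound pinning, cells grew at least 48 hr at 37 °C; viability read by CellTiter-Glo luminescence.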
IL1B secr inh = inflammasome signaling inhibition, IL-1 beta readout | THP-1 LPS/ATP IL-1B secretion, AlphaLISA, 16 h; active compounds read low | activity change, % at 57.5 µM | actives 4.7% (n = 360,000) | AID 743279; in the data active = activity change below about -50%; inconclusive = mostly about -30% to -49%
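THP-1 cells pretreated 1 hr with compounds (up to 57.5 uM final), then stimulated with LPS (250 ng/mL final) plus ATP (1.25 mM final); secreted IL-1B measured by AlphaLISA after 16 hr, decreased signal indicating inhibition.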
HT1080 IDH1KD tx = HT-1080 IDH1 knockdown cell toxicity (counter line). HT-1080 IDH1 knockdown viability, ATP luminescence, 48 h. Potency, µM (top dose mostly 46.1 µM), without a hit: top-dose activity, negative = toxicity, most hits filed as cytotoxic. actives 2% (n = 360,000). AID 686971;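 also: potency is read from the fitted curve at half-maximal effect; 0% = DMSO wells and -100% = cell-free medium wells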
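HT-1080-IDH1KD cells (IDH1 knocked down), 750/well in RPMI with 5% FBS, treated with compound 48 h at 37 degrees C. Viability by CellTiter-Glo luminescence, normalised to DMSO and no-cell wells; concentration-response curves classed.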
HT1080NT lethal = kills 2HG-producing HT-1080-NT fibrosarcoma cells; HT-1080-NT fibrosarcoma viability, CellTiter-Glo ATP luminescence, 48 h; Potency, µM (doses to about 46.1 µM), inactives show at the highest dose activity, negative = less viability, most hits filed as cytotoxic; actives 1.6% (n = 360,000);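 also: NT is the 2HG producing partner of a matched IDH1 knockdown line; potency is read from the fitted curve at half-maximal effect; 0% = DMSO-treated cells and -100% = media-only wells without cells; nearly all actives have a fitted effect of over 55% in size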
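Viability by CellTiter-Glo luminescence after 48 h compound exposure at 37C of HT-1080-NT cells (750/well, RPMI, 5% FBS). % activity scaled between DMSO wells and medium-only wells, then curve-fitted and categorized by curve class.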
DT40 TDP1 CPT = DT40-hTDP1 cell growth loss with CPT | chicken DT40 Tdp1-/-;hTDP1 cells + 20 nM CPT, ATP luminescence, 48 h | Potency, µM (titrated, usually from 46.2 µM), without a hit: at the highest dose activity change, negative = growth inhibition, hits mostly inhibitors | actives 12% (n = 420,000) | AID 686979; also: potency is read from the fitted curve at half-maximal effect; nearly all actives have a fitted effect of over 55% in size
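Chicken DT40 Tdp1-/- cells complemented with human TDP1, 400 cells/well, exposed to compounds plus 20 nM camptothecin for at least 48 h at 37 C; viability read as ATP content by CellTiter-Glo luminescence.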
uPA surface inh = cell surface uPA generation inhibition; Potency, µM (top dose mostly 38.3 µM), for the others: top-dose activity change, negative = inhibition, most hits filed as inhibitors; cell surface uPA generation assay, qHTS; actives 0.31% (n = 330,000); active = well fitted inhibition curve with a large enough effect; inconclusive = small, poorly fitted or top-dose-only effect; inactive = no such curve, though single readings can be large or run the other way; tested in mouse RAW 264.7 cells; also: potency is read from the fitted curve at half-maximal effect; nearly all actives have a fitted effect of over 55% in size
* hit, by the source's call; ? = inconclusive; . = not tested or not shown; ! = a repeat was not active; [ ] = another dose, or the depositor's remark. A selection: hits, their analogues and other compounds. The true share with any hit is near 19%. Unless noted, calls follow the shape of the dose curve; as a rule, active = well fitted curve in the direction sought with a large enough effect; inconclusive = small, poorly fitted or top-dose-only effect, or another doubt; inactive = no such curve, though single readings can be large; an effect the other way counts as inactive or inconclusive. Unless noted, % is scaled to controls: 0 for no effect and ±100 for the full control effect.

SMILES	TDP1 cell noCPT	IL1B secr inh	HT1080 IDH1KD tx	HT1080NT lethal	DT40 TDP1 CPT	uPA surface inh
Cc1cc(OCCOCC[N+](C)(C)Cc2ccccc2)ccc1C(C)(C)CC(C)(C)C	1.1µM*	.	.	.	1.2µM*	.
COc1ccc(C(=O)OCc2cc(=O)n3c(C)csc3n2)cc1F	?	25	8%	12%	?	6%
CCCCCCSc1ccc([C@@H]2[C@H]3C(=O)N(CC)C(=O)[C@H]3[C@]3(C(=O)OC)CCCCN23)cc1OC	?	-6	2%	17%	21µM*	24%
CCN(CC)CCc1nc(-c2ccccc2)no1	4.1µM*!	-14	3%	-20%	6.5µM*!	-7%
CCCCC(=O)Nc1cccc(OCc2cc(=O)n3ccccc3n2)c1	-20%	.	.	.	1%	.
COc1cccc(CN(C(=O)c2oc3ccccc3c2C)C2CCS(=O)(=O)C2)c1 (configuration not stated)	21µM*	.	.	.	?	.
COc1cc2c(cc1OC)C(c1ccc(Br)cc1)NCC2 (configuration not stated)	?	-52*	-8%	-2%	?	2%
C=CCOc1ccccc1CNCCNC(=O)c1nonc1N	-22%	-1	-4%	2%	-29%	-5%
Cc1cccc(N=C2NC(=O)/C(=C/C=C/c3ccco3)S2)c1C	16µM*	4	?	-20%	?	-6%
COc1ccc(-n2cnnc2SCC(=O)Nc2cccnc2Cl)cc1	-18%	0	14%	16%	4%	-2%
Nc1nc(-c2ccc(Oc3ccccc3)cc2)c(CC(=O)O)s1	11%	8	-1%	5%	0%	6%
COC1=CC(=O)OC(c2ccc(C(F)(F)F)cc2)C1 (configuration not stated)	1%	?	3%	6%	2%	.
O=C(NNC(=S)NC(=O)c1cccs1)c1ccc(NC(=O)c2ccccc2)cc1	?	-5	-14%	-20%	26µM*	-3%
Cc1ccc2cc(C#N)c(N3CCN(C)CC3)nc2c1	-11%	-9	0%	-2%	-5%	-3%
CCC(c1nnnn1C(C)(C)C)N1CCN(C/C=C/c2ccccc2)CC1 (configuration not stated)	?	-7	10%	0%	?	.
CC(C)n1c(-c2ccco2)csc1=Nc1cccnc1	?	0	?	?	11µM*	-7%
O=C(Nc1nc2c(s1)CCCC2)c1ccc2ncsc2c1	?	0	-3%	?	16µM*	?
COc1cccc(/C=C2/SC(=S)N(CCCC(=O)Nc3ccc(O)cc3)C2=O)c1	?	-85*	?	?	?	?
CCn1c(=O)c2cc(C(=O)NCc3ccc(F)cc3Cl)sc2c2ccccc21	-1%	.	.	.	1%	.
CCCCC/C=C\C/C=C\C/C=C\C/C=C\CCCC(=O)O[C@@H](CO)COC(=O)CCCCCCCCCCCCCCCCC	-2%[4.12 µM]	.	.	.	0%[4.12 µM]	.
CC1(C)SC(=S)N(/N=C/c2ccccc2O)C1N(O)C(=O)Nc1ccccc1 (configuration not stated)	16µM*	?	?	18µM*	12µM*	10%
Cc1ccc(NC(=O)C2(C)CCN2C(=O)CC(c2ccccc2)c2ccccc2)cc1 (configuration not stated)	?	-15	-22%	-29%	?	.
CC(C)(C)c1ccc(C(=O)NCc2nnc(SCC(=O)NC3CCCCC3)o2)cc1	21µM*	-15	7%	8%	8.2µM*	-13%
COc1cccc(S(=O)(=O)N2CCN(c3nc(-c4cccs4)nc4ccccc34)CC2)c1	10µM*	.	0%	11%	14µM*	.
COc1ccccc1CN1C[C@@H]2C[C@@H](c3ccc(C)c(C)c3)N3CCC[C@@]23C1=O	16µM*	-17	-21%	-28%	15µM*	1%
SMILES	TDP1 cell noCPT	IL1B secr inh	HT1080 IDH1KD tx	HT1080NT lethal	DT40 TDP1 CPT	uPA surface inh
COc1ccc(C2CC(=O)N(C)c3ccccc3S2)cc1OC (configuration not stated)	?	-14	1%	-12%	21µM*	-15%
Cc1nnc(NC(=O)C2CC(=O)N(C(C)c3ccccc3)C2)s1 (configuration not stated)	12%	16	4%	-2%	-7%	0%
O=C(CSc1cccc2cccnc12)N/N=C/c1ccc(F)cc1	-16%	-15	-7%	-8%	-8%	1%
CC(C)CC(=O)Nc1ccc2nc(SCC(=O)N3CCc4ccccc43)sc2c1	2.9µM*	.	.	.	5.2µM*	.
COc1ccc(C2CC(=O)c3cc(-c4nc(-c5ccc(Cl)cc5)cs4)c(=O)[nH]c3C2)cc1 (configuration not stated)	-27%	.	.	.	-6%	.
CN(C)c1ccc(/C=C/c2cc(=O)[nH]c3ccccc23)cc1	-29%	.	.	.	-30%	.
CCCN(CCC)CC(O)CN1C(=O)N(CN2C(=O)N(CC(O)CN(CCC)CCC)C(=O)C2(C)C)C(C)(C)C1=O (configuration not stated)	8%	-65*	-5%	-29%	5%	-14%
Cc1cccc(NC(=O)COc2ccccc2C(=O)Nc2ccccc2)c1	?	.	-19%	-15%	?	.
COc1ccc(NC(=O)NC2COc3ccccc3C2)c(OC)c1 (configuration not stated)	-5%	.	.	.	-11%	.
CCN(C[C@H]1N[C@@](CC)(C(=O)OC)[C@H]2C(=O)N(Cc3ccccc3)C(=O)[C@@H]12)S(=O)(=O)c1ccc(C(C)(C)C)cc1	23µM*	-15	-2%	-2%	13µM*	-9%
CC(=O)c1c(C)[nH]c(C(=O)OCc2ccccc2F)c1C	21µM*	-7	-15%	-10%	15µM*	-5%
CC(=O)OC1(C(C)=O)CCC2C3CC(Cl)C4=CC(=O)CCC4(C)C3CCC21C (configuration not stated)	23µM*	-24	-10%	-11%	?	-5%
CSc1ncc(C(=O)Nc2ccc(C(C)=O)cc2)c(-c2ccccc2)n1	?	25	0%	0%	?	0%
O=C(Nc1cc(-c2ccccc2F)nn1-c1ccccc1)c1ccccc1Br	21µM*	.	.	.	18µM*	.
O=C(Oc1ccc2ccccc2c1Cl)N1CCCCCC1	?	-26	-32%	-20%	-21%	-2%
